In PubChem BioAssay AID2716 (Broad Institute, 2010) one finds growth rescue data, which are given here for 108 molecules.

The campaign covered roughly 320,000 compounds. About 3,300 (1%) were called active. The entries come from a sample that favours actives as a whole. A number with no mark means an inactive call.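 Rule for the calls: active = every valid replicate shows activation above 250% relative to neutral control wells; inactive = the rest, any valid replicate at or below 250%.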

The experiment in a line: restored growth of temperature-sensitive Mot1-301 yeast – S. cerevisiae, ATP luminescence, 38.5C, SUMOylation pathway inhibitor project, primary screen (AID 2716).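 Note: OY570 slx delta 5 strain wells were the positive control but not used for scaling.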 To be noted: S. cerevisiae Mot1-301 growth rescue, at 18.8 µM, stronger effect = higher value, percent above DMSO median, 100 means doubled.
Turning to `CCOC(=O)c1ccc(NC(=S)N2CCN(c3ccccn3)CC2)cc1`, the growth rescue is 4.51%.

Take `COc1ccccc1CNS(=O)(=O)c1cc2c3c(c1)CCC(=O)N3CCC2`: the growth rescue is -12.2%.

As for `COc1ccc(N2CCN(C(=O)c3ccccc3NC(=O)C3=C(C)OCCS3)CC2)cc1`, the growth rescue is 46.6%.

With `Cc1ccc(Cc2nnc(SCC(=O)Nc3ccccc3C)[nH]c2=O)cc1`, the growth rescue was 579% (active).

As for `CC(C)(C)c1nnc(N/N=C/c2ccc(O)cc2)n(N)c1=O`, the growth rescue was -10.1%.

`CC(C)N(C(=O)CSc1nc(COc2ccccc2)nc2ccccc12)C(C)C`: the growth rescue is -2%.

For `CCOc1ccc(S(=O)(=O)NCCC(=O)N2CCCCCCC2)cc1`, the growth rescue is 10%.

As to `O=C(OCC(=O)N1CCc2ccccc21)C1CCCN1S(=O)(=O)c1ccc(Cl)cc1` (stereo not drawn), the growth rescue is 4.88%.

For `COc1cc(CC(=O)N2CCC(n3nccc3NC(=O)C3CC3)CC2)cc(OC)c1OC`, the growth rescue was 7.3%.

As to `O=C(O)CCCCCCCCCC[n+]1ccccc1`, the growth rescue was 17.1%.

Regarding `O=C(OCC(=O)N1CCOCC1)c1ccc(N2CCOCC2)c([N+](=O)[O-])c1`, the growth rescue is 15.5%.

`CCCC[C@H]1COCCS(=O)(=O)N1Cc1cccc(Cl)c1`: the growth rescue was -7.4%.

On to `COc1ccc(C(=O)COC(=O)Cn2cnc3c2c(=O)n(C)c(=O)n3C)c(OC)c1`, for which the growth rescue is -7.8%.

As for `O=C(CNS(=O)(=O)c1ccc(Br)s1)NCc1ccc2c(c1)OCO2`, the growth rescue is 17.3%.

With `CC(C)C(NC(=O)c1ccc(Cl)cc1)C(=O)O` (stereo not drawn), the growth rescue is 5.56%.

In the case of `N#CC1=C(N)Oc2n[nH]c(CSc3ccccc3)c2C12C(=O)Nc1ccccc12` (stereo not drawn), the growth rescue is 564% (active).

Consider `COC(=O)c1ccc(CSc2ccc3nnc(-c4ccccc4)n3n2)o1`, for which the growth rescue was -8.47%.

As for `Cc1nc2ccc(C(=O)N(C)CC3CCCN(CCc4ccc(Cl)cc4)C3)cc2[nH]1` (stereo not drawn), the growth rescue was 3.97%.

Regarding `O=C(NCCc1ccc(Cl)cc1)C1CCCN1C(=O)NCc1ccccc1` (stereo not drawn), the growth rescue is -4.04%.

Regarding `Cc1cccc(NC(=O)c2ccc3c(=O)n(CC4CCCO4)c(=S)[nH]c3c2)c1` (stereo not drawn), the growth rescue was -20.5%.

In the case of `C[C@H](CO)N1C[C@H](C)[C@@H](CN(C)C(=O)NC2CCCCC2)Oc2ccc(NC(=O)c3ccncc3)cc2C1=O`, the growth rescue was -1.03%.

Take `O=S1(=O)CC/C(=N\Nc2ccc(F)cc2)c2ccsc21`: the growth rescue was 423% (active).

Regarding `Cc1ccc(-c2cn3cc([N+](=O)[O-])ccc3n2)cc1`, the growth rescue was 25%.

In the case of `CCCCNC(=O)c1ccccc1NC(=O)C1=C(C)OCCS1`, the growth rescue was 548% (active).

Turning to `CCCCn1c(N)c(N(CC(C)C)C(=O)c2cccc(S(=O)(=O)N3CCN(C(C)=O)CC3)c2)c(=O)[nH]c1=O`, the growth rescue was -9.04%.

Regarding `CCOC(=O)c1cc(-c2ccccc2C)n(Cc2cc(C)no2)n1`, the growth rescue was -17.1%.

With `N#Cc1ccc(S(=O)(=O)NCC(=O)OCC(=O)NCCc2ccccc2)cc1`, the growth rescue is 0.284%.

With `CC(C)Cc1nc(N2CCOCC2)c(C#N)c2c1CCC2`, the growth rescue was 469% (active).

Take `COc1cc(NC(=O)CN(C)S(=O)(=O)c2ccc3nc(C)sc3c2)cc(OC)c1`: the growth rescue was -12.8%.

For the molecule `Nc1nonc1-n1nnc(C(=O)N/N=C/c2cc(Br)ccc2O)c1CSC1=NCCS1`, the growth rescue is -10.1%.

On to `O=C(Nc1ccccn1)C1CCN(S(=O)(=O)c2ccc3c(c2)OCCO3)CC1`, for which the growth rescue was -4.76%.

As for `COc1ccc(-c2[nH]nc3c2C(c2ccncc2)C(C#N)=C(N)O3)cc1` (stereo not drawn), the growth rescue was 577% (active).

As for `S=C(Nc1ccc(Br)cc1Cl)N1CCC2(CC1)OCCO2`, the growth rescue was 14%.

As to `CCCCc1nccn1CCn1ccnc1CCCC`, the growth rescue was 1.48%.

In the case of `Cc1nc(SCC(=O)NC2CCCC2)[nH]c(=O)c1C`, the growth rescue was 4.8%.

For the molecule `CC(C)CCNC(=O)c1cccnc1Sc1ccccc1`, the growth rescue was 2.14%.

Turning to `COc1ccc(NC(=O)CSc2nnc(-c3cccs3)n2Cc2ccco2)cc1OC`, the growth rescue was 22.9%.

In the case of `Cc1ccc2c(c1)N(CC(=O)N1CCCC(C)C1)C(=O)CO2` (stereo not drawn), the growth rescue is 1.32%.

As for `COc1cccc(CN(C)CC(=O)NCc2ccccc2Cl)c1OC`, the growth rescue was 10.7%.

For the molecule `Cc1ccc(C(=O)OCC(=O)N2CCCCCC2)cc1S(=O)(=O)N1CCOCC1`, the growth rescue was 6.73%.

For the molecule `COc1cccc(C(CC(=O)NCCN2CCOCC2)NS(=O)(=O)c2ccc(C)cc2)c1OC` (stereo not drawn), the growth rescue is -1.44%.

On to `O=C(CN1C(=O)/C(=C/c2ccccc2F)Sc2ccccc21)NCc1cccnc1`, for which the growth rescue was -3.97%.

Take `COC(=O)C1(S(=O)(=O)C2(C(=O)OC)CCCC2)CCCC1`: the growth rescue was -10%.

As for `COc1cc(OC)c(C(=O)NCc2ccc3c(c2)OCO3)cc1OC`, the growth rescue is 1.21%.

Consider `Cc1onc(-c2ccccc2Cl)c1C(=O)OCC(=O)c1ccccc1`, for which the growth rescue was -4.82%.

Regarding `Cc1nccn1CCC1CCCCN1C(=O)CCc1nnc(-c2ccsc2)o1` (stereo not drawn), the growth rescue was -11.6%.

For `O=C(O)Cc1ccc(-c2ccccc2)cc1`, the growth rescue is 403% (active).

With `CC(C)CC(=O)Nc1nnc(S(=O)(=O)N(C)c2ccc(Cl)cc2)s1`, the growth rescue is -15.6%.

Take `C=Cn1c(C(=O)O)ccc1-c1ccc(OC)cc1`: the growth rescue was 6.91%.

With `Cc1ccc(C)c(S(=O)(=O)Nc2cccc(-n3cnnn3)c2)c1`, the growth rescue is -7.94%.

`COC(=O)Cn1cc(/C=C/[N+](=O)[O-])c2ccccc21`: the growth rescue is 5.69%.

Consider `O=C(NCc1ccco1)C(c1ccncc1)N(C(=O)Cn1nnc2ccccc21)c1ccccc1` (stereo not drawn), for which the growth rescue was 5.81%.

Consider `Cc1cccc(OCC(=O)NCCNC(=O)c2cccnc2)c1`, for which the growth rescue was 220%.

As to `COc1cccc(NC(=O)c2nn(C34CC5CC(CC(C5)C3)C4)cc2[N+](=O)[O-])c1`, the growth rescue is 384% (active).

Turning to `COC(=O)CCCC1=CC2=CC(=O)C(C)(OC(=O)c3cccs3)C(=O)C2=CN1CC1CC1` (stereo not drawn), the growth rescue was 414%.

`COc1ccc(Cl)cc1-n1c(C)cc(C(=O)OCC(=O)N2CC(=O)Nc3ccccc32)c1C`: the growth rescue was -14.8%.

Regarding `Cc1ccc(N2C(=O)CC(Sc3ncn[nH]3)C2=O)cc1` (stereo not drawn), the growth rescue is 287% (active).

On to `CCN1CCN(C(C(=O)NC2CCCC2)c2cc3c(cc2[N+](=O)[O-])OCO3)CC1` (stereo not drawn), for which the growth rescue was -4.81%.

Consider `Cc1ccc(-c2cc(C(F)(F)F)n3ncc(C(=O)N4CCCCC4c4cccnc4)c3n2)cc1` (stereo not drawn), for which the growth rescue was -2.2%.

Turning to `Cc1ccc(CNC(=O)C(=O)c2cn(CC(=O)N3CCOCC3)c3ccccc23)cc1`, the growth rescue was 279%.

Regarding `Cc1ccc(S(=O)(=O)N2[C@@H](c3cccc4ccccc34)C(C(=O)O)=C[C@H]2C(C)(C)C)cc1`, the growth rescue is 29.9%.

Consider `O=C(NCc1ccccc1Cl)C(=O)NCC1CCCN1S(=O)(=O)c1cccs1` (stereo not drawn), for which the growth rescue is 454% (active).

For the molecule `Cn1cc([N+](=O)[O-])c(C(=O)Nc2ccc3c(c2)OCCO3)n1`, the growth rescue was -2.5%.

Regarding `CN1CCN(C(=O)C2C3C=CC(C3)C2C(=O)O)CC1` (stereo not drawn), the growth rescue is 0.946%.

In the case of `CCC(C(=O)NC1CCCCC1)N(C(=O)c1snc(C(N)=O)c1N)c1ccc(OC)cc1OC` (stereo not drawn), the growth rescue is -10.5%.

As to `CCC1(CC)NC(=O)N(CC(=O)OCC(=O)NC(=O)c2ccccc2)C1=O`, the growth rescue is 663% (active).

Turning to `O=C(NCC(=O)N(c1ccccc1)C(C(=O)NCC1CCCO1)c1ccccc1)c1cccs1` (stereo not drawn), the growth rescue is 679% (active).

Turning to `Cc1cc(Nc2ccc(N3CCOCC3)cc2)c2cccc(C)c2n1`, the growth rescue is -0.464%.

With `CCOCCCNCc1ccc(OCc2ccc(F)cc2)c(OC)c1`, the growth rescue was 445% (active).

Regarding `CC(Sc1ncnc2c1cnn2-c1ccccc1)C(=O)Nc1ccc(N2CCOCC2)cc1` (stereo not drawn), the growth rescue is -16.6%.

In the case of `COC(=O)c1cc(NC(=O)CC2C(=O)NCCN2C(=O)c2ccc(F)cc2)cc(C(=O)OC)c1` (stereo not drawn), the growth rescue was 8.77%.

`O=C(NCC1CCCO1)c1cc2c(s1)CCCC2` (stereo not drawn): the growth rescue is -9.49%.

Consider `O=c1c2ccccc2nc(CSc2nnnn2-c2ccccc2)n1-c1ccccc1`, for which the growth rescue is 1010% (active).

As for `CCN(CC)C(=O)CSC(Nc1cccc(F)c1)=C(C#N)C#N`, the growth rescue was 643% (active).

For `Cc1ccc(S(=O)(=O)C2(S(=O)(=O)c3ccc(C)cc3)CCCC2)cc1`, the growth rescue is -9.93%.

Turning to `O=C(c1c(F)cccc1F)N1CCN(S(=O)(=O)c2ccc3c(c2)OCCO3)CC1`, the growth rescue is 3.47%.

Consider `COc1cc(OC)cc(C(=O)Nc2nnc(SCC(=O)NCC3CCCO3)s2)c1` (stereo not drawn), for which the growth rescue is -5.99%.

In the case of `CCCCc1cc(=O)oc2cc(C)cc(OCc3nn[nH]n3)c12`, the growth rescue was 64.1%.

In the case of `CC1=CC(=O)C=CC1(C)C(Cl)(Cl)Cl` (stereo not drawn), the growth rescue was 385% (active).

As for `COC(=O)c1cc2n(n1)CCCNC2=O`, the growth rescue is 0.35%.

As for `COC(=O)c1cc2occc2n1Cc1nc(-c2ccccc2C)oc1C`, the growth rescue is 611% (active).

As to `CC1CCN(Cc2nc3c(c(=O)n(C)c(=O)n3C)n2CCc2ccccc2)CC1`, the growth rescue is 768% (active).

Consider `Cn1c(=O)c2ccccc2n(CC(=O)Nc2ccc3c(c2)OCCO3)c1=O`, for which the growth rescue was 0.839%.

Regarding `CC(C)Oc1ccc(Oc2ccc(C(F)(F)F)cn2)cc1`, the growth rescue is 21.9%.

`CCCCc1nc2cc(C(=O)NCCc3cnn(C)c3)ccc2o1`: the growth rescue was 249%.

On to `COc1ccc(CCC(=O)c2ccc(OC)cc2)cc1`, for which the growth rescue was 34.5%.

As to `Cc1ccc2nc(-c3ccc(NC(=O)CN(C)S(=O)(=O)c4ccccc4)cc3)sc2c1`, the growth rescue was 574% (active).

In the case of `CC(C)C(NC(=O)c1c(F)cccc1F)C(=O)NNC(=O)c1ccccc1` (stereo not drawn), the growth rescue is -1.01%.

For the molecule `CCCSc1nc2c(c(=O)n(C)c(=O)n2C)n1Cc1ccc(C)cc1`, the growth rescue is -26.2%.

For `Cc1cc(C)nc(SCc2nnc(SCC(=O)Nc3ncc(C)s3)n2Cc2ccco2)n1`, the growth rescue is -12%.

For the molecule `CC1CC(C)CN(c2ccc(S(=O)(=O)N3CCOCC3)cc2)C1` (stereo not drawn), the growth rescue is 18.2%.

As to `CCn1c(SCC(=O)N/N=C/c2ccccc2OCC(=O)O)nnc1-c1ccc(C(C)(C)C)cc1`, the growth rescue was 746% (active).

Take `O=C(CNS(=O)(=O)c1ccccc1)NCC(=O)OCc1ccccc1F`: the growth rescue was -4.19%.

With `CC1Sc2ccc(C(=O)NCc3ccccc3Cl)cc2NC1=O` (stereo not drawn), the growth rescue was -10.2%.

Take `Cc1ccc(-n2c(SCC(=O)NCCC3=CCCCC3)nc3n[nH]c(C)c3c2=N)cc1Cl`: the growth rescue is 4.94%.

In the case of `CCn1c(=N)c(C(=O)NCCCOC)cc2c(=O)n3cccc(C)c3nc21`, the growth rescue is 327% (active).

On to `CN(/C(=N/S(=O)(=O)c1cccs1)c1ccccc1)c1ccc(O)cc1`, for which the growth rescue is 313%.

For the molecule `CC1CCN(C(=S)NC2CC3CCC2C3)CC1` (stereo not drawn), the growth rescue is 8.2%.

Turning to `CN(C(=O)COC(=O)Cc1ccccc1[N+](=O)[O-])C1CCS(=O)(=O)C1` (stereo not drawn), the growth rescue is -6.84%.

Take `COc1cccc(NC(=O)c2ccc(Cn3cc([N+](=O)[O-])cn3)o2)c1`: the growth rescue is -22.4%.

As to `CCC/C=C(\CCC)C(NC(=O)Cc1ccccc1)c1ccc(C(=O)OC)cc1` (stereo not drawn), the growth rescue was -14.4%.

In the case of `Cc1cc(Br)ccc1NC(=O)c1cnc(N2CCN(c3ccccn3)CC2)c2ccccc12`, the growth rescue was 1030% (active).

Regarding `Cc1cccc(C)c1NC(=O)N1CC(C)OC(C)C1` (stereo not drawn), the growth rescue was -5.77%.

In the case of `COc1ccccc1NS(=O)(=O)c1ccc(C)c(C(=O)NNC(=O)c2csc(N3CCOCC3)n2)c1`, the growth rescue was 6.56%.

Take `O=C(O)CCCC(=O)Nc1ccc(Oc2cccc(C(F)(F)F)c2)nc1`: the growth rescue was -3.63%.

Turning to `COc1ccc(OCC(=O)N2CCN(C(=O)COc3ccccc3)CC2)cc1`, the growth rescue is -6.56%.

For `CCCn1nc(C(=O)NNC(=O)CCOc2ccccc2OCC)c2ccccc2c1=O`, the growth rescue is 2.71%.

As to `CCOc1ccc(-c2cn(S(=O)(=O)c3cccc4nsnc34)nc2N)cc1`, the growth rescue was 8.29%.
